# Experimental data: PubChem BioAssay (NCI)
# The panel holds about 83,000 compounds, 20% with a hit somewhere; the sample as a whole holds those more often.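 Assay: single dose, 48 h. Readout: percent growth (0 = no net growth; negative = cell death). Active: <10.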 A number with no mark means an inactive call. The source made the active and inactive calls.
# Columns and labels:
# Assay in all cases: NCI-60 one-dose screen, 48 h (100 = growth as untreated, 0 = no growth, -100 = all killed)
# Settings in all cases: 10 µM unless noted
# BT-549 breast = test system: BT-549 breast
# MDA-MB-435 melanoma = test system: MDA-MB-435 melanoma
# SW-620 colon = test system: SW-620 colon
# MCF7 breast = test system: MCF7 breast
# HCT-116 colon = test system: HCT-116 colon
# HCC-2998 colon = test system: HCC-2998 colon
# KM12 colon = test system: KM12 colon
Compound,growth (BT-549 breast),growth (MDA-MB-435 melanoma),growth (SW-620 colon),growth (MCF7 breast),growth (HCT-116 colon),growth (HCC-2998 colon),growth (KM12 colon)
Cn1nc(C(F)(F)F)cc1-c1cc(Cl)c(OCc2ccc(Cl)cc2)c(-c2ccc(Cl)c(C(F)(F)F)c2)c1O,-0.385% (active),1.41% (active),12.2%,3.29% (active),-11.1% (active),13.6%,7.08% (active)
CCCCCCCCCCCCCCCCOc1ccc(S(=O)(=O)N(C)C)cc1[N+](=O)[O-],97.4%,107%,113%,95.8%,98.2%,122%,112%
COc1ccc(/C=c2\c(=O)n(-c3ccccc3)c3nn4c(=O)c(=O)[nH]nc4n23)cc1,105%,112%,106%,102%,102%,108%,109%
COc1ccc(-c2nsc3c2NC(=O)CC3c2ccc3c(c2)OCO3)cc1 (stereo not given),53.6%,-38.5% (active),24.9%,22.7%,28.6%,39.4%,31.2%
Cc1cc(C)cc(CCCCCCCCCCCCCCCCCC(=O)O)c1,103%,115%,108%,96.1%,99.9%,102%,106%
C#CC[C@@H]1C[C@]2(C)[C@H]3CC=C4[C@H]5CC(C)(C)CC[C@]5(C(=O)NCCCCN)CC[C@@]4(C)[C@]3(C)CC[C@H]2C(C)(C)[C@H]1OC(C)=O,97.8%,-34.2% (active),-23.9% (active),4.27% (active),-31% (active),1.58% (active),6.43% (active)
COc1cc(CN2CCO[C@H](COc3cccc(F)c3)C2)ccc1Cl,50.2%,29.2%,47.4%,26.7%,27.1%,49.3%,69%
COCCOCCOCc1n(Cc2ccc3ccccc3n2)c2ccccc2[n+]1Cc1ccc2ccccc2c1,-9.56% (active),-21.9% (active),12.4%,4.87% (active),7.79% (active),12.8%,-41.5% (active)
COc1ccc(C2=CC(c3ccc(OC)cc3Br)N3C=CSC3=N2)cc1 (stereo not given),30.7%,4.2% (active),27.3%,10.5%,-100% (active),59.7%,24.1%
C=CCn1c(C)nc2cc(Nc3nc(N4CCOCC4)nc4nc[nH]c34)ccc21,90.3%,100%,93.1%,86.5%,91.4%,100%,101%
C#CC[C@@H]1C[C@]2(C)[C@H]3CC=C4[C@H]5[C@@H](C)[C@H](C)CC[C@]5(C(=O)NCCCN5CCN(CCCN)CC5)CC[C@@]4(C)[C@]3(C)CC[C@H]2C(C)(C)[C@H]1OC(C)=O,-3.81% (active),-74.2% (active),-51% (active),-75.8% (active),-83.9% (active),-34.1% (active),1.28% (active)
Cc1c(C)c(C)c([N+](=O)[O-])c([N+](=O)[O-])c1C,101%,88.6%,106%,97%,109%,103%,98.1%
COc1ccc(Sc2[nH]c(C=O)c3ccccc23)cc1,-7.47% (active),-0.922% (active),16.1%,57.8%,61.1%,16.3%,22%
C#CC[C@@H]1C[C@]2(C)[C@H]3CC=C4[C@H]5[C@@H](C)[C@H](C)CC[C@]5(C(=O)NCCCCN)CC[C@@]4(C)[C@]3(C)CC[C@H]2C(C)(C)[C@H]1OC(C)=O,93.8%,40%,20.1%,12.2%,-56.4% (active),30%,38.3%
COC(=O)C(CCC(=O)CCl)N1C(=O)c2ccccc2C1=O (stereo not given),55.7%,35.2%,32.9%,26.2%,25%,89.4%,101%
Cc1cc(O)c(C2=NN(c3ccc(S(N)(=O)=O)cc3)C(c3ccc(Cl)cc3)C2)c(C)c1Cl (stereo not given),112%,38.6%,48.5%,13%,55.1%,66.5%,29.1%
Cc1cccc(C(=O)O)n1,109%,95.8%,103%,104%,99.2%,98.7%,110%
CCc1ccc(Nc2ncnc3c2cnn3-c2cccc(Br)c2)cc1,95.8%,98%,99.6%,102%,96.1%,98.1%,106%
C#CC[C@@H]1C[C@]2(C)[C@H]3CC[C@@H]4[C@H]5C(C(=C)C)CC[C@]5(C(=O)NCCCCN)CC[C@@]4(C)[C@]3(C)CC[C@H]2C(C)(C)[C@H]1OC(C)=O (stereo not given in full),41.2%,-92.2% (active),-66.8% (active),-71.6% (active),-85.7% (active),-11.1% (active),-66.8% (active)
CN1CCN(Cc2ccc(NC(=O)c3cncc(C#Cc4ncc5ccccn45)c3)cc2C(F)(F)F)CC1,39.3%,28.1%,1.35% (active),-6.36% (active),-51.5% (active),48.6%,4.65% (active)
Nc1nc(N)c2cc(Sc3ccc(Cl)cc3)ccc2n1,54.7%,28.6%,25.8%,19.7%,16.2%,6.07% (active),20.5%
CCNC(=S)N(Cc1ccccc1)Cc1ccccc1,119%,105%,115%,107%,110%,98.3%,114%
Nc1nc(N)c2c(n1)NC(c1sc(Cl)nc1Cl)CC(c1ccccc1)=N2 (stereo not given),44.5%,2.29% (active),19.3%,31.3%,21.4%,74.3%,47.9%
C=C(CN1CC=CCC1)[C@@H]1CC[C@]2(C(=O)OC)CC[C@]3(C)[C@H](CC[C@@H]4[C@@]5(C)CC[C@H](OC(C)=O)C(C)(C)[C@@H]5CC[C@]43C)[C@@H]12,85.6%,90.7%,102%,88.2%,86.7%,108%,78.6%
O=C1c2ccccc2C2N1CCC1CCc3ccccc3N12 (stereo not given),88.1%,110%,102%,96.4%,93.7%,110%,108%
